Measurements as given in the supplement of paper PMC4709259.
Structures can show the parent of a compound that is named as a salt. ± gives the standard deviation.

The molecules below were run on Jurkat (assay: cell count relative to DMSO control (fraction of control); higher = more cells (less growth inhibition)). Conditions: 48 h.
O=c1[nH]cc(F)c(=O)[nH]1 [Fluorouracil (5-Fluorouracil)] (concentration: 25 µM) was tested, and the cell count was 0.379 ± 0.023.
With COC1=CC(=O)C[C@@H](C)[C@]12Oc1c(Cl)c(OC)cc(OC)c1C2=O [Griseofulvin] (concentration: 2.5 µM) the cell count was 0.865 ± 0.099.
CC(=O)OCC[N+](C)(C)C [Acetylcholine Chloride] (concentration: 25 µM) was tested, and the cell count was 0.68 ± 0.19.
For CCN(CC)CCNC(=O)c1cc(Cl)c(N)cc1OC [Metoclopramide·HCl] (concentration: 25 µM), the cell count was 0.758 ± 0.16.
O=C1NC(=O)C(c2ccccc2)(c2ccccc2)N1 [Phenytoin] (concentration: 25 µM) showed a cell count of 0.74 ± 0.12.
For CCC1(c2ccccc2)C(=O)NCNC1=O [Primidone] (concentration: 25 µM), the cell count was 0.618 ± 0.18.
CC[C@]1(O)C[C@H]2CN(CCc3c([nH]c4ccccc34)[C@@](C(=O)OC)(c3cc4c(cc3OC)N(C=O)[C@H]3[C@@](O)(C(=O)OC)[C@H](OC(C)=O)[C@]5(CC)C=CCN6CC[C@]43[C@@H]65)C2)C1 [Vincristine Sulfate] (concentration: 25 nM) showed a cell count of 0.083 ± 0.066.
With COc1ccccc1OCCNCC(O)COc1cccc2[nH]c3ccccc3c12 (stereo not drawn) [Carvedilol] (concentration: 25 µM) the cell count was 0.39 ± 0.034.
With CNC[C@H](O)c1cccc(O)c1 [Phenylephrine] (concentration: 25 µM) the cell count was 0.873 ± 0.15.
Molecule CC(C)NCC(O)COc1ccc(CCOCC2CC2)cc1 (stereo not drawn) [Betaxolol·HCl] (concentration: 25 µM) has a cell count of 0.95 ± 0.17.
Molecule CCCc1cc(=O)[nH]c(=S)[nH]1 [Propylthiouracil] (concentration: 25 µM) has a cell count of 0.981 ± 0.1.
Work on CN1CC2c3ccccc3Oc3ccc(Cl)cc3C2C1 (stereo not drawn) [Asenapine Maleate] (concentration: 25 µM) yielded a cell count of 0.935 ± 0.16.
Work on COC(=O)Nc1nc2cc(C(=O)c3ccccc3)ccc2[nH]1 [Mebendazole] (concentration: 250 nM) yielded a cell count of 0.686 ± 0.074.
Work on Nc1ccc(O)c(C(=O)O)c1 [Mesalamine (5-Aminosalicylic Acid)] (concentration: 25 µM) yielded a cell count of 1 ± 0.046.
For O=c1[nH]cnc2c1ncn2[C@H]1CC[C@@H](CO)O1 [Didanosine] (concentration: 25 µM), the cell count was 0.462 ± 0.15.
In the case of NCCS [Cysteamine·HCl] (concentration: 25 µM), the cell count is reported as 0.513 ± 0.13.
CCOC(=O)[C@H](CCc1ccccc1)N[C@@H](C)C(=O)N1[C@H](C(=O)O)C[C@@H]2CCC[C@@H]21 [Ramipril] (concentration: 25 µM) was tested, and the cell count was 0.965 ± 0.031.
CN(C)CCC=C1c2ccccc2COc2ccccc21 [Doxepin·HCl] (concentration: 25 µM) was tested, and the cell count was 0.988 ± 0.13.
Molecule C[C@@H]1C[C@H]2[C@@H]3CCC4=CC(=O)C=C[C@]4(C)[C@@]3(F)[C@@H](O)C[C@]2(C)[C@@]1(O)C(=O)CO [Dexamethasone] (concentration: 25 µM) has a cell count of 0.819 ± 0.11.
For Nc1ncnc2c1ncn2[C@@H]1O[C@H](CO)[C@@H](O)[C@H]1O [Adenosine] (concentration: 25 µM), the cell count was 0.73 ± 0.082.
In the case of CC1=C(C(=O)O)N2C(=O)[C@@H](NC(=O)[C@H](N)c3ccc(O)cc3)[C@H]2SC1 [Cefadroxil] (concentration: 25 µM), the cell count is reported as 0.895 ± 0.079.
With COc1cc2nc(N3CCN(C(=O)C4COc5ccccc5O4)CC3)nc(N)c2cc1OC (stereo not drawn) [Doxazosin Mesylate] (concentration: 2.5 µM) the cell count was 0.79 ± 0.13.
Molecule CN(C)CCCN1c2ccccc2Sc2ccc(Cl)cc21 [Chlorpromazine·HCl] (concentration: 2.5 µM) has a cell count of 0.631 ± 0.15.
Work on CC1(C)O[C@@H]2[C@@H](CO[C@@]3(COS(N)(=O)=O)OC(C)(C)O[C@@H]23)O1 [Topiramate] (concentration: 25 µM) yielded a cell count of 1.14 ± 0.14.
COc1c(C)c2c(c(O)c1C/C=C(\C)CCC(=O)O)C(=O)OC2 [Mycophenolic Acid] (concentration: 2.5 µM) gave a cell count of 0.225 ± 0.05.
In the case of CC(=O)NS(=O)(=O)c1ccc(N)cc1 [Sulfacetamide·Na] (concentration: 25 µM), the cell count is reported as 0.78 ± 0.07.
CS(=O)(=O)OCCCCOS(C)(=O)=O [Busulfan] (concentration: 25 µM) was tested, and the cell count was 0.343 ± 0.046.
O=C1c2cccc3c2[C@H](CCC3)CN1[C@@H]1CN2CCC1CC2 [Palonosetron·HCl] (concentration: 25 µM) was tested, and the cell count was 0.721 ± 0.022.
